Reference: PubChem BioAssay (NCATS)
Inconclusive results are not listed. Active and inactive are the calls of the source. Calls follow the shape of the dose curve; as a rule, active = well fitted curve in the direction sought with a large enough effect; inconclusive = small, poorly fitted or top-dose-only effect, or another doubt; inactive = no such curve, though single readings can be large; an effect the other way counts as inactive or inconclusive.

How the values were obtained:
[1] = Cellular Toxicity (caspase-3) Hek293 (AID 664);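 also: cells exposed to compound for 16 h at 37 °C before readout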
Outline: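 HEK293 cells in complete medium treated 16 h at 37 °C, then Caspase-Glo 3/7 luminescence read after 20 min at room temperature. Normalized to DMSO and 100 uM tamoxifen; AC50 from Hill fit of concentration-response.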

[2] = Cellular Toxicity (caspase-3) NIH 3T3 (AID 666);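 also: caspase signal read after 16 h compound exposure; 0% = DMSO basal and 100% = 100 µM tamoxifen stimulation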
Outline: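 Mouse NIH 3T3 fibroblasts (1000/well) treated 16 h at 37 C; caspase-3/7 activity measured by Caspase-Glo 3/7 luminescence after 20 min. Normalized to DMSO and 100 uM tamoxifen; AC50 from Hill fits.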

[3] = Cellular Toxicity (caspase-3) Renal Proximal Tubule (AID 667); conditions: renal proximal tubule cells; at 91.7 µM (top of the series), primary cells freshly taken from rat, solvent-only wells 0%, staurosporine 100% unless noted;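 also: cells exposed to compound for 16 hours at 37 °C before detection; 0% = DMSO basal and 100% = 10 µM staurosporine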
Outline: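 In qHTS format, rat primary proximal tubule cells seeded at 1000 per well are exposed to compounds for 16 hours at 37 °C. An increase in Caspase-Glo 3/7 luminescence indicates caspase activation.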

[4] = target: Cytochrome P450 3A4 (Homo sapiens) (UniProt P08684); experiment: qHTS Assay for Inhibitors and Substrates of Cytochrome P450 3A4 (AID 884); also: % is scaled to controls: 0 for no effect and ±100 for the full control effect; nearly all actives have a fitted effect of over 50% in size
Outline: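 20 nM human CYP3A4 with 25 uM Luciferin-PPXE (at KM) in 200 mM KPO4, preincubated 10 min with compound; NADPH regeneration started a 60 min RT reaction. Luciferin detected by luminescence, normalized to 57 uM ketoconazole as full inhibition.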

[5] = Cell Viability - LYMP2-001 (AID 921);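 also: 0% = DMSO only and full inhibition = tetraoctylammonium bromide control wells; nearly all actives have a fitted effect of over 70% in size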
Outline: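 qHTS, 1536-well; lymphoblastoid cells, 24 hr compound, 37 C; ATP by CellTiter-Glo, 30 min RT; luminescence; Hill-fit AC50.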

[6] = MultiTox-Fluor Cytotoxicity Assay - LYMP1-001 - Dead Cells (AID 946)
Outline: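 Cytotoxicity as increased dead-cell protease fluorescence (bis-AAF-R110, 485/520 nm), read 60 min after MultiTox-Fluor reagent. Human lymphoblastoid line exposed 16 h; Hill-fitted AC50, with DMSO as 0% and 15 uM tetraoctylammonium bromide as 100%.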

[7] = Cell Viability - LYMP1-002 - Assay at 16 hr (AID 948);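 also: 0% = DMSO alone and full effect = 92 µM tetraoctylammonium bromide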
Outline: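 Acute cytotoxicity is scored as a concentration-dependent fall in intracellular ATP in a human lymphoblastoid line (LYMP1-002) after 16 hr compound exposure at 37 C, measured by luciferase luminescence.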

[8] = MultiTox-Fluor Cytotoxicity Assay - LYMP1-002 - Live Cells (AID 955); also: % is scaled to controls: 0 for no effect and ±100 for the full control effect
Outline: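 Human lymphoblastoid LYMP1-002 cells, 2500/well, treated 16 h at 37 C in complete medium. Live-cell protease activity via GF-AFC fluorescence (Ex/Em 405/510) after 60 min reagent incubation; AC50 from Hill fits.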

[9] = MultiTox-Fluor Cytotoxicity Assay - LYMP1-002 - Dead Cells (AID 960); also: nearly all actives have a fitted effect of over 60% in size
Outline: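 Human lymphoblastoid LYMP1-002 cells, 2500/well, treated 16 h at 37 C; dead-cell protease cleavage of bis-AAF-R110 read by fluorescence (485/520); normalized to DMSO and 15 uM tetraoctylammonium bromide; AC50 from Hill fit.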

[10] = MultiTox-Fluor Cytotoxicity Assay - LYMP1-003 - Dead Cells (AID 961); also: nearly all actives have a fitted effect of over 70% in size
Outline: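 Dead-cell protease release, detected as bis-AAF-R110 fluorescence at 485/520 nm, was measured in LYMP1-003 cells after 16 h compound treatment at 37 C. AC50 values came from Hill-modeled qHTS curves normalized to DMSO (0%) and 15 uM tetraoctylammonium bromide (100%).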

[11] = MultiTox-Fluor Cytotoxicity Assay - LYMP1-003 - Live Cells (AID 962);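 also: 0% = DMSO only and full loss = 92 µM tetraoctylammonium bromide; cytotoxic hits lower the live-cell protease signal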
Outline: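 LYMP1-003 lymphoblastoid cells, 2500/well in complete medium, treated 16 h at 37 C; live-cell protease cleavage of GF-AFC read by fluorescence (Ex/Em 405/510) after 60 min reagent; AC50 from Hill fits of concentration-response.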

[12] = Cell Viability - LYMP1-003 - Assay at 24 hr (AID 963);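 also: plate controls were DMSO only for no effect and tetraoctylammonium bromide positive control for full effect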
Outline: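 Human lymphoblastoid LYMP1-003 cells, 2500/well, treated 24 h at 37 C in complete medium. Viability read as intracellular ATP by CellTiter-Glo luminescence after 30 min at room temperature; AC50 from Hill-equation fits of qHTS concentration-response.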

[13] = Cell Viability - LYMP2-003 (AID 965);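 also: cells exposed to compounds for 24 h before reading; 0% = DMSO only and full effect = 92 µM tetraoctylammonium bromide; nearly all actives have a fitted effect of over 50% in size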
Outline: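 Acute cytotoxicity is scored as a concentration-dependent drop in intracellular ATP, measured by luciferase luminescence in human lymphoblastoid cells treated for 24 hours at 37 C. AC50 values derive from Hill-equation modelling.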

[14] = Cell Viability - LYMP2-004 (AID 966);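 also: plate controls were DMSO only for no effect and tetraoctylammonium bromide control for full effect; nearly all actives have a fitted effect of over 65% in size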
Outline: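 Lymphoblastoid LYMP2-004 cells, 2500 per well, were preincubated for 5 hr and then treated with compound for 24 h at 37 C in complete medium. Viability was read as cellular ATP by CellTiter-Glo luminescence, and AC50 values were taken from Hill fits to concentration-response data.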

[15] = Cell Viability - LYMP2-005 (AID 967);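 also: plate controls were DMSO only for no effect and 92 µM tetraoctylammonium bromide control for full effect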
Outline: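 qHTS viability screen in LYMP2-005 cells: 24 h at 37 C with compound, ATP luminescence via CellTiter-Glo, AC50 from Hill curves.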

[16] = Cell Viability - LYMP2-009 (AID 968);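 also: 0% = DMSO alone and the full-kill end = tetraoctylammonium bromide at 92 µM; nearly all actives have a fitted effect of over 55% in size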
[17] = Cell Viability - LYMP2-011 (AID 969);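 also: 0% = DMSO only and full inhibition = 92 µM tetraoctylammonium bromide; nearly all actives have a fitted effect of over 60% in size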
Outline: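 2500 cells/well in complete medium, compound-treated 24 h at 37 C. Viability read as intracellular ATP by CellTiter-Glo luminescence after 30 min at room temperature. AC50 from Hill fits of qHTS concentration-response data.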

[18] = Cell Viability - LYMP2-013 (AID 970);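 also: 0% = DMSO only and full inhibition = tetraoctylammonium bromide control; nearly all actives have a fitted effect of over 55% in size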
Outline: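 Human lymphoblastoid LYMP2-013 cells, 2500/well, treated 24 h at 37 C in complete medium; viability as intracellular ATP by CellTiter-Glo luminescence after 30 min. AC50 from Hill fits of qHTS concentration-response.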

[19] = Cell Viability - LYMP2-015 (AID 971);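 also: 0% = DMSO only and full effect = 92 µM tetraoctylammonium bromide; nearly all actives have a fitted effect of over 55% in size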
Outline: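 LYMP2-015 human lymphoblastoid cells (2500/well) in complete medium, compound-treated 24 h at 37 C; viability read as cellular ATP by CellTiter-Glo luminescence after 30 min at room temperature. AC50 from Hill-equation fits of qHTS concentration-response data.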

[20] = Cell Viability - LYMP2-017 (AID 972); also: % is scaled to controls: 0 for no effect and ±100 for the full control effect; nearly all actives have a fitted effect of over 55% in size
Outline: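 LYMP2-017 human lymphoblastoid cells (2500/well) settled 5 hr at 37 C, then exposed to compound 24 hr at 37 C in complete medium. Viability taken as intracellular ATP by CellTiter-Glo luminescence after 30 min at RT; AC50 from Hill fits.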

[21] = Cell Viability - LYMP2-019 (AID 973)
Outline: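 Human lymphoblastoid LYMP2-019 cells (2500/well) preincubated 5 h at 37 C, then treated 24 h at 37 C in complete medium. Viability by CellTiter-Glo ATP luminescence after 30 min at room temperature; AC50 from Hill fits.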

[22] = Cell Viability - LYMP2-021 (AID 974)
Outline: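 Human lymphoblastoid LYMP2-021 cells, 2500/well in complete medium, treated 24 hours at 37 C. Intracellular ATP by CellTiter-Glo luminescence (30 min, RT); AC50 from Hill fits of concentration-response.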

[23] = Cell Viability - LYMP2-023 (AID 975)
Outline: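 LYMP2-023 human lymphoblastoid cells, 2500/well, preincubated 5 hr at 37 C, then compound-treated 24 hr at 37 C in complete medium. CellTiter-Glo luminescence (ATP) after 30 min at room temperature; AC50 from Hill-equation fits; tetraoctylammonium bromide positive control.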

Cytochrome P450 3A4 (Homo sapiens), sequence (P08684 whole entry, looked up): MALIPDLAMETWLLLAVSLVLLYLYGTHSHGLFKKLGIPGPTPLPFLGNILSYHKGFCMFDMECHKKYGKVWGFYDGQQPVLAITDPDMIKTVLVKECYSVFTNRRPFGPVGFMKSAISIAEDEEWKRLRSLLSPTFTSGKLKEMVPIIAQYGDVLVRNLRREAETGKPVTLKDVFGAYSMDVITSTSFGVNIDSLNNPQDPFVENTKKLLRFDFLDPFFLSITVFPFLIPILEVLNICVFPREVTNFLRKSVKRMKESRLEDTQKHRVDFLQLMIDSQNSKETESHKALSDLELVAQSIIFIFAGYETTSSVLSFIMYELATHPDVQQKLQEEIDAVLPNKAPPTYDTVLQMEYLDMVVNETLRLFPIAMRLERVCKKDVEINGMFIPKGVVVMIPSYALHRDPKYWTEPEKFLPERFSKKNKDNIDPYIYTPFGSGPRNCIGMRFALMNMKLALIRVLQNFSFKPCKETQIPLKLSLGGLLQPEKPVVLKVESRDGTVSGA

BrCCBr
inactive: outcome [1] | outcome [2] | caspase-3 activation [3] -15.1% | Potency [4] | Potency [5] | Potency [6] | Potency [7] | outcome [8] | Potency [9] | Potency [10] | Potency [11] | Potency [12] | Potency [13] | Potency [14] | Potency [15] | Potency [16] | Potency [17] | Potency [18] | Potency [19] | Potency [20] | Potency [21] | Potency [22] | Potency [23]
